Assay [1] concerns the target Retinoic acid receptor alpha (Homo sapiens) (UniProt P10276). Description: ATG_RARa_TRANS: Attagene TRANS-FACTORIAL HepG2 Assay for human Retinoic Acid Receptor alpha (RARa) (AID 2283005; active = hit-call score of the fitted dose curve at least 0.9, where 1 is the maximum). The essentials:
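HepG2 transiently transfected with multiplex GAL4-UAS reporter units including a human RARa–GAL4 chimera; 24 h compound exposure. Reporter mRNA quantified by RT-PCR, 6-FAM labeling and capillary electrophoresis; gain of signal versus DMSO.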

In assay [2] the target is human Matrix Metalloproteinase-9 (MMP9), MMP9 (gene 4318) (UniProt P14780). The assay can be described thus: NVS_ENZ_hMMP9: NovaScreen (NVS) Enzymatic Assay for human Matrix Metalloproteinase-9 (MMP9) (AID 2283190; active = hit-call score of the fitted dose curve at least 0.9, where 1 is the maximum;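 also: cell-free recombinant MMP9 protease activity read by fluorescent substrate signal; active means inhibition seen as loss of fluorescence signal versus DMSO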). The gist of the method: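 Cell-free recombinant MMP9 enzyme activity measured by fluorescence intensity 1 h after dosing. Primary screen in duplicate at 25 uM, actives followed in concentration series; loss of signal relative to DMSO.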
human Matrix Metalloproteinase-9 (MMP9), MMP9 (gene 4318), sequence (P14780 whole entry, looked up): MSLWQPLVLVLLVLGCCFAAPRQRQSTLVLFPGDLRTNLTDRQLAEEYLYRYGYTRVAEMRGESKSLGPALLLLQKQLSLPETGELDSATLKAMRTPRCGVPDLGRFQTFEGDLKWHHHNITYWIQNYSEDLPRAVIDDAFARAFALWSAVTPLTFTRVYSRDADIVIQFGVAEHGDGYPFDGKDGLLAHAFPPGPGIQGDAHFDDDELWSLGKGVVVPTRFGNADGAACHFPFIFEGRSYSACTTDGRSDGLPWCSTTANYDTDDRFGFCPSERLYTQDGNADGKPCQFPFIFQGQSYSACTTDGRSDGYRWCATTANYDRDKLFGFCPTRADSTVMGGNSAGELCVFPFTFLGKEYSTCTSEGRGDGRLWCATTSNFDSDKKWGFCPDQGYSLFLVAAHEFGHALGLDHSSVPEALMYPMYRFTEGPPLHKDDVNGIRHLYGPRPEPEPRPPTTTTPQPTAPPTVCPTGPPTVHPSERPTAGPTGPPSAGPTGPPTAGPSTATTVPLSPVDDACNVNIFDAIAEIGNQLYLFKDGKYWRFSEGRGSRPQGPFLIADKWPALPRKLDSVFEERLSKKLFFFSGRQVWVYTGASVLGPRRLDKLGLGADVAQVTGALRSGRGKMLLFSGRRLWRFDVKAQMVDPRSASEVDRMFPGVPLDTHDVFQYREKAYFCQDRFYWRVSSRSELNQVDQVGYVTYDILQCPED

Assay [3] has as its system frog Estrogen Receptor (ESR2), gene 100174814. The assay can be described thus: ATG_frER2_XSP1: Attagene TRANS-FACTORIAL Multi-Species (XSP1) HepG2 Assay for frog Estrogen Receptor (ESR2) (AID 2283774; active = hit-call score of the fitted dose curve at least 0.9, where 1 is the maximum). The essentials:
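HepG2 cells transiently transfected with GAL4-UAS reporter units expressing chimeric frog ER-Gal4; 3 nM 6-alpha-fluorotestosterone present. After 24 h dosing, reporter mRNA quantified by RT-PCR and capillary electrophoresis; gain-of-signal fitted relative to DMSO.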

The test system of assay [4] is zebrafish Estrogen Receptor (ESR2A), gene 317734. The assay can be described thus: ATG_zfER2a_XSP1: Attagene TRANS-FACTORIAL Multi-Species (XSP1) HepG2 Assay for zebrafish Estrogen Receptor (ESR2A) (AID 2283778; active = hit-call score of the fitted dose curve at least 0.9, where 1 is the maximum). The essentials: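 HepG2 cells transiently transfected with GAL4-UAS reporter units driven by a zebrafish ESR2A–Gal4 chimera; 24 h compound exposure with 3 nM 6-alpha-fluorotestosterone present. Reporter mRNA measured by RT-PCR with fluorescent capillary electrophoresis, fitted positive versus DMSO.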

A short description of assay [5]: CCTE_Shafer_MEA_acute_spike_number: CCTE's Neural Acute Assay for Total Number of Spikes, Shafer Lab (AID 2284008).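 As to AC50: curve fitted for decrease in spike count so AC50 reflects inhibitors.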 The gist of the method: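 Read-out is the total spike count over 40 min, expressed as percent change from each well's own pre-treatment baseline and fitted in the loss direction against DMSO. Rat cortical neurons were exposed at 0.03-40 uM on DIV 13 or 15.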

Assay [6] can be described thus: CCTE_Shafer_MEA_acute_firing_rate_mean: CCTE's Neural Acute Assay for Mean Firing Rate, Shafer Lab (AID 2284009).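 Also: analyzed for loss of signal so actives lower firing rate relative to DMSO.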 The essentials:
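Rat primary cortical neurons on 48-well MEA plates, dosed at 0.03-40 uM on DIV 13 or 15; 40 min spontaneous activity recorded at 37 C before and after compound. Spike rate per electrode averaged per well, expressed as percent change from baseline.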

A short description of assay [7]: CCTE_Shafer_MEA_acute_burst_number: CCTE's Neural Acute Assay for Single-Electrode Bursts, Shafer Lab (AID 2284013). The essentials: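 Primary rat cortical neurons on 16-electrode MEA wells, treated on DIV 13 or 15 with compound at 0.03-40 uM. Single-electrode burst count from 40-min recordings at 37 C before and after exposure; percent change from baseline per well, DMSO negative control.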

Assay [8] in a line: CCTE_Shafer_MEA_acute_per_network_burst_spike_number_mean: CCTE's Neural Acute Assay for Average Number of Spikes in a Network Burst, Shafer Lab (AID 2284019).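 As to AC50: curve fitted for loss of signal so actives reduce spikes per network burst.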 The essentials: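 Rat primary cortical neurons on 48-well MEA at DIV 13 or 15, 37 C; compounds 0.03-40 uM, at least three wells each. 40-min baseline then 40-min exposure recording; percent change in mean spikes per network burst.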

Assay [9] in a line: CCTE_Shafer_MEA_acute_per_network_burst_spike_number_std: CCTE's Neural Acute Assay for Standard Deviation of Number of Spikes in a Network Burst, Shafer Lab (AID 2284020).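 Also: fitted for decrease in spike-number SD versus DMSO so actives lower it.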 The essentials: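 Rat primary cortical neurons on 48-well MEA (16 electrodes/well), treated DIV 13 or 15 at 0.03-40 uM, ≥3 wells per compound. 40 min recordings at 37 C before and after dosing; value is percent change in network-burst spike-number SD, negative direction vs DMSO.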

Assay [10] in a line: CCTE_Shafer_MEA_acute_cross_correlation_area: CCTE's Neural Acute Assay for Area of Cross Correlation, Shafer Lab (AID 2284024).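 Also: area under pooled inter-electrode spike cross-correlation near zero lag as percent change from own baseline; curves fitted for loss of cross-correlation area so actives lower synchrony.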 The essentials: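 Plates equilibrated 20 min at 37 C, then 40 min baseline was recorded, compound was added (0.03-40 uM), and a further 40 min was recorded. Wells needed ≥10 active electrodes (≥5 spikes/min) on exposure day.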
Read-out in assay [11]: Collagen I, COL1A1 (gene 1277)
Description: BSK_hDFCGF_CollagenI: BioMAP Diversity Plus: hDFCGF Assay for Collagen I Biomarker Activity (AID 2284250). The conditions noted are these: primary human foreskin fibroblasts. The gist of the method: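 Cells were primary human foreskin fibroblasts treated for 24 h. Collagen I levels were then determined by ELISA and compared against DMSO controls.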

Read-out in assay [12]: Interleukin-8 (IL8), CXCL8 (gene 3576)
The assay can be described thus: BSK_KF3CT_IL8: BioMAP Diversity Plus: KF3CT Assay for Interleukin-8 (IL8) Biomarker Activity (AID 2284254). The conditions noted are these: primary human keratinocytes with fibroblasts. The essentials:
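Chemicals were added to co-cultured human keratinocytes and foreskin fibroblasts, incubated 24 h, then IL-8 was quantified by ELISA. Cytotoxicity was tracked by sulforhodamine B total-protein staining in parallel cultures.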

Read-out in the next assay: KRT18 (gene 3875)
Description: BSK_BE3C_Keratin818: BioMAP Diversity Plus: BE3C Assay for Keratin 818 Biomarker Activity (AID 2284282). The conditions noted are these: primary human bronchial epithelial cells. The essentials: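 BE3C: human bronchial epithelial primary cells, 24 h exposure, Keratin 8/18 ELISA; DMSO = negative control/baseline; cytotoxicity by parallel SRB stain (0.1% SRB after 10% TCA fixation, 560 nm).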

Assay [13] is described as follows: CEETOX_H295R_MTT_cell_viability: Viability Assessment in the CeeTox HT-H295R MTT Assay (AID 2283718).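 As to AC50: curve fitted both ways so AC50 may mark viability loss or gain.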 The essentials: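 Human H295R adrenal cells, prestimulated 48 h with 10 uM forskolin, were exposed 48 h to chemicals in 0.1% DMSO. Viability was measured in the same wells by MTT (0.5 mg/ml, 4 h, 37 C), absorbance 570/650 nm, as percent of controls.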
Assay [14] deals with Estrogen receptor (Homo sapiens) (UniProt P03372). The assay can be described thus: OT_ER_ERaERa_1440: Odyssey Thera (OT) 24-hour HEK293T Protein-Complementation Assay for Estrogen Receptor-alpha/-alpha Homodimer (AID 2283349; active = hit-call score of the fitted dose curve at least 0.9, where 1 is the maximum;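 also: hits raise fluorescence above DMSO for agonists and antagonists alike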). The gist of the method: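 HEK293T cells stably expressing the human ER alpha ligand-binding domain (aa 310-547) as a homodimer PCA were dosed for 24 hours. Fluorescence intensity was read by laser scanning cytometry, and gain of signal was fitted relative to DMSO vehicle.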
Estrogen receptor (Homo sapiens), sequence (P03372 whole entry, looked up, the tested form may be a part): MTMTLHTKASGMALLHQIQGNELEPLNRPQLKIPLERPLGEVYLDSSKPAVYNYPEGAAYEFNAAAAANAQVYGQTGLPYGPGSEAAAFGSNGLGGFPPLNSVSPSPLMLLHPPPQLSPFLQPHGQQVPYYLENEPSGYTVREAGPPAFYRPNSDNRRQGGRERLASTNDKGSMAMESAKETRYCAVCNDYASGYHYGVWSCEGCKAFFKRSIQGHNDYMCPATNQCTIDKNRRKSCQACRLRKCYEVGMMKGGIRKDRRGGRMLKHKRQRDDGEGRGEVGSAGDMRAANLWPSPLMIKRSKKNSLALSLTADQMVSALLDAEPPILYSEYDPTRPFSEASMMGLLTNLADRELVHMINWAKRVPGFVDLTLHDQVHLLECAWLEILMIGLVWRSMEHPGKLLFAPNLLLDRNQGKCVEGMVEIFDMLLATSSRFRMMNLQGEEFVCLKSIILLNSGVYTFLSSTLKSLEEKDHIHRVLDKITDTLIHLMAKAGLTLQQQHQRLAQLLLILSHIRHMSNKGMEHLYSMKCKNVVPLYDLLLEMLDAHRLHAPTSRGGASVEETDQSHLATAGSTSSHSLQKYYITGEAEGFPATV

Assay [15] has the same target. Description: OT_ER_ERaERa_0480: Odyssey Thera (OT) 8-hour HEK293T Protein-Complementation Assay for Estrogen Receptor-alpha/-alpha Homodimer (AID 2283351; active = hit-call score of the fitted dose curve at least 0.9, where 1 is the maximum;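 also: rise in fluorescence from reassembled reporter fragments on ERα LBD homodimer in nucleus or whole cell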). The gist of the method:
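Binding reporter in which dimerisation of ERα LBD (aa 310-547) fusions reconstitutes a fluorescent reporter in HEK293T cells. Compounds incubated 8 h; mean fluorescence intensity increase versus DMSO scored.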

Assay [16] has as its target Estrogen receptor (Homo sapiens) + Estrogen receptor beta (Homo sapiens) (UniProt P03372+Q92731). The assay can be described thus: OT_ER_ERaERb_1440: Odyssey Thera (OT) 24-hour HEK293T Protein-Complementation Assay for Estrogen Receptor-alpha/-beta Homodimer (AID 2283356; active = hit-call score of the fitted dose curve at least 0.9, where 1 is the maximum;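 also: heteromer of ER alpha and ER beta binding domains; hits raise reporter fluorescence and both agonists and antagonists give an increase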). The essentials: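 Stable HEK293T PCA line, ERα LBD 310-547 + ERβ LBD 263-489 fused to reporter fragments; 24 h treatment; fluorescence read by laser scanning cytometry; positive fitting direction relative to DMSO.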

Assay [17] concerns the target Estrogen receptor (Homo sapiens) (UniProt P03372). Description: OT_ERa_GFPERaERE_0480: Odyssey Thera (OT) 8-hour HeLa Transcription Induction Assay for Estrogen Receptor (AID 2283381). The essentials: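 Cells (HeLa) receive compound; after 8 h, reporter fluorescence is imaged and quantified by high-content analysis. Gain-of-signal relative to DMSO gives the endpoint.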

Assay [18] shares this target. Description: OT_ERa_GFPERaERE_0120: Odyssey Thera (OT) 2-hour HeLa Transcription Induction Assay for Estrogen Receptor (AID 2283382; active = hit-call score of the fitted dose curve at least 0.9, where 1 is the maximum). The gist of the method:
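Measures ESR1 pathway reporter gain-of-signal in HeLa cells after a 2-hour treatment, detected as fluorescent protein induction by microscopy, DMSO as baseline.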

The target in assay [19] is human Dopamine Transporter (DAT), SLC6A3 (gene 6531) (UniProt Q01959). The assay can be described thus: NVS_TR_hDAT: NovaScreen (NVS) Transporter Assay for human Dopamine Transporter (DAT) (AID 2283374; active = hit-call score of the fitted dose curve at least 0.9, where 1 is the maximum;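 also: activity means loss of bound radioligand signal relative to DMSO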). The gist of the method: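 Cell-free radioligand displacement binding at human DAT, 1 h after dosing, with filtration and scintillation counting. Primary screen in duplicate at 25 uM, actives then in concentration series. Loss of bound signal versus DMSO scored.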
human Dopamine Transporter (DAT), SLC6A3 (gene 6531), sequence (Q01959 whole entry, looked up): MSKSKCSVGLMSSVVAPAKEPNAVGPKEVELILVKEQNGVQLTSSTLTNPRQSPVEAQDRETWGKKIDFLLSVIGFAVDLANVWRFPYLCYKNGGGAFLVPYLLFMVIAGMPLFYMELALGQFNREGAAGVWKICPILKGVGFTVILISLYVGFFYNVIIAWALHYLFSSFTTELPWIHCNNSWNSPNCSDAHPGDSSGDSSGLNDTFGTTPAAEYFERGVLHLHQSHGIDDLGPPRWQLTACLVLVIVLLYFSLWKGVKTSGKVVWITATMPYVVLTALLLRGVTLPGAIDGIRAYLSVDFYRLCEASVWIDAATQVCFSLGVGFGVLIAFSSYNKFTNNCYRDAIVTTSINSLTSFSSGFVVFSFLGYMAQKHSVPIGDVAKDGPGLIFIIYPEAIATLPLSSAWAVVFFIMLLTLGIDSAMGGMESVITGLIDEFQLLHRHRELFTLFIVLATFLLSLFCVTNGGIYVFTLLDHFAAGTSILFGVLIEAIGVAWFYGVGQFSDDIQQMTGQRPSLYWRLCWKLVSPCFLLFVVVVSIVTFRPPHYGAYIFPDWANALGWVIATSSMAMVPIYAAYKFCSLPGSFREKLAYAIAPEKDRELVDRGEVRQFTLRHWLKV

Inconclusive results are not listed. Where a structure was tested more than once in an assay, its records may differ in their call. Active and inactive are the calls of the source. The calls were made as follows, unless noted: active = hit-call score of the fitted dose curve at least 0.9, where 1 is the maximum; inactive = score below 0.9.

Estrogen receptor (Homo sapiens) + Estrogen receptor beta (Homo sapiens), sequence (P03372 whole entry, looked up, the tested form may be a part): as the sequence (P03372 whole entry, looked up, the tested form may be a part) above
Estrogen receptor (Homo sapiens) + Estrogen receptor beta (Homo sapiens), sequence (Q92731 whole entry, looked up, the tested form may be a part): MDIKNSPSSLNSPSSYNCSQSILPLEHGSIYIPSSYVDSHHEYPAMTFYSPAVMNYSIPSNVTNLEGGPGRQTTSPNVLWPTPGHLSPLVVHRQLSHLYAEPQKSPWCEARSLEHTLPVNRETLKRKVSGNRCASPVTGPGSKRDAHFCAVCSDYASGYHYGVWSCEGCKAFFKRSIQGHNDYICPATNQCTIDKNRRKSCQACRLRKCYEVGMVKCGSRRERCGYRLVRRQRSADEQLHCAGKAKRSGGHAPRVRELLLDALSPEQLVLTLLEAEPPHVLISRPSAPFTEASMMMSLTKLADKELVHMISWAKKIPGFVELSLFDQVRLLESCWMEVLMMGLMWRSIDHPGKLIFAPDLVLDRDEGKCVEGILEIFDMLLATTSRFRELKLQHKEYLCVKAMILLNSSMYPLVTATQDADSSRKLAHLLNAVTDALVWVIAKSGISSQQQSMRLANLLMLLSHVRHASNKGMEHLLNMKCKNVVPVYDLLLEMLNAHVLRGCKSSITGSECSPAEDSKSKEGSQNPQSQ
Retinoic acid receptor alpha (Homo sapiens), sequence (P10276 whole entry, looked up, the tested form may be a part): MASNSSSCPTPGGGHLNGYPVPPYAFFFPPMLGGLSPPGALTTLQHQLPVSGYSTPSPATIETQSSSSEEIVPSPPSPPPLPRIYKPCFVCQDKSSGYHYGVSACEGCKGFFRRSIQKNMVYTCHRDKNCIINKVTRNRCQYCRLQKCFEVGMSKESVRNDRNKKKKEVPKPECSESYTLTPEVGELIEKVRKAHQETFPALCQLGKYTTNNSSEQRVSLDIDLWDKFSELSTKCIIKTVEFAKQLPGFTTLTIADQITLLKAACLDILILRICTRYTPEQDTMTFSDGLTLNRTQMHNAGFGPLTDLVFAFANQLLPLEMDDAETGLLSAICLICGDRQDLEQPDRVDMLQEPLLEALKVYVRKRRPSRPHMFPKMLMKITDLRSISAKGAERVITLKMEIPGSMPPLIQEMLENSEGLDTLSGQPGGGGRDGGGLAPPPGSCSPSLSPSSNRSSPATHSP

`CC(C)C#N`: in assay [1], the outcome was inactive.

For `CC(C)CCCCCCCOC(=O)c1ccccc1C(=O)OCCCCCCCC(C)C`, in [2], the half-maximal activity concentration (AC50) (commonly the midpoint of the concentration-response curve, whichever way the signal moves) is 10.9 µM (active). In addition, the outcome in [3] and in [4] was inactive.

For `O=[N+]([O-])O`, the AC50 was 0.0886 µM (active) in [5]; 0.0885 µM (active) in assay [6]; 0.189 µM (active) in assay [7]; 0.003 µM (active) in [8]; 0.003 µM (active) in assay [9]; 0.23 µM (active) in assay [10]. Further, the molecule was classed as inactive in [5], in [6], in assay [7], in assay [8], in assay [9] and in assay [10]. For the same molecule, the outcome (in assay [11]; in [12]; with KRT18 (gene 3875)) was inactive.

For `C=CC(=O)OCCO`, the AC50 in assay [13] is 26.7 µM (active).

With `Oc1ccc(C2(c3ccc(O)cc3)c3ccccc3-c3ccccc32)cc1`, the AC50 is 0.00882 µM (active) in [5]; 0.00883 µM (active) in [6]; 0.0359 µM (active) in assay [7]; 23.1 µM (active) in [9]; 0.0252 µM (active) in assay [10]; 0.151 µM (active) in assay [11]. Besides, the figures for the AC50 (in assay [12]; with KRT18 (gene 3875)) were 8.38 µM (active) and 0.15 µM (active), respectively. Moreover, the outcome (in assay [8]; in assay [11]; in [12]; in the assay with KRT18 (gene 3875)) was inactive.

In the case of `O=P(O)(Oc1ccccc1)Oc1ccccc1`, the molecule was called inactive in assay [14], in assay [15], in [16], in assay [17] and in [18].

With `N#Cc1cc(I)c(O)c(I)c1`, the call in assay [1] was inactive.

In the case of `C[N+](=O)[O-]`, the AC50 in assay [2] was 1.45 µM (active).

For `CC(C)(C)C(O)C(Oc1ccc(-c2ccccc2)cc1)n1cncn1` (stereo unspecified), in [19], the AC50 was 13.4 µM (active). Further, the call in assay [13] was inactive.

Turning to `CC(C)(c1cc(Cl)c(O)c(Cl)c1)c1cc(Cl)c(O)c(Cl)c1`, the molecule was classed as inactive in assay [19]. The AC50 in [3] was 3.55 µM (active); in assay [4], 2.02 µM (active).

Regarding `C[C@]12CC[C@H](O)C[C@H]1CC[C@@H]1[C@@H]2C[C@@H](O)[C@]2(C)[C@@H](C3=CC(=O)OC3)CC[C@]12O`, the concentration at half-maximal activity (AC50) is 40.9 µM (active) in assay [19] and 2.57 µM (active) in [13].

As for `CCCC=NO`, the call in assay [14], in [15], in [16], in assay [17] and in assay [18] was inactive.

On to `c1ccc2c(c1)CCCC2`, for which the outcome in [14], in [15], in [16], in [17] and in assay [18] was inactive.

For the origin of these results see PubChem BioAssay (EPA / NIEHS).
